# Laboratory results published in PubChem BioAssay.
# Calls of active or inactive are those of the source.
# Tests used:
# [1] = A549 cell viability effects, profiling panel, calcein-AM fluorescence, 48 h, basal (AID 1162); settings: higher = more signal
# [2] = adipocyte viability effects, profiling panel, cell-based, 3T3-L1 adipocytes, calcein-AM fluorescence, 48 h, basal (AID 1163); settings: 3T3-L1 adipocytes viability, higher = more signal
# [3] = HepG2 cell viability effects, profiling panel, calcein-AM fluorescence, 48 h, basal (AID 1164); settings: higher = more signal
# [4] = MM1S cell viability effects, profiling panel, calcein-AM fluorescence, 48 h, basal (AID 1165); settings: higher = more signal;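 note: viability of MM1S multiple myeloma cells under basal unstimulated conditions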
# [5] = basal RPMI8226 viability, no added stimulus, profiling panel, cell-based, calcein-AM fluorescence, 48 h, PK04 Diversity Set (AID 1166); settings: RPMI8226 myeloma viability, higher = more signal;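 note: cells grown under basal conditions without added stimulus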
# [6] = basal HepG2 mitochondrial membrane potential changes, profiling panel, cell-based, JC-1 fluorescence, 24 h, 100 nL compound (AID 1167); settings: higher = more signal
# [7] = basal 3T3-L1 adipocyte mitochondrial potential changes, profiling panel, cell-based, JC-1 fluorescence, 3T3-L1 adipocytes, 24 h, 100 nL compound (AID 1168); settings: JC-1 mitochondrial fluorescence, higher = more signal, called active from +8 up or from −8 down
# [8] = basal RPMI8226 mitochondrial membrane potential changes, profiling panel, cell-based, JC-1 fluorescence, 24 h, 100 nL compound (AID 1169); settings: RPMI8226 myeloma, JC-1 mitochondrial potential fluorescence, higher = more signal
# [9] = basal MM1S mitochondrial membrane potential changes, profiling panel, cell-based, JC-1 fluorescence, 24 h, 100 nL compound (AID 1170); settings: higher = more signal
# [10] = A549 lung cancer cell viability effects, profiling panel, resazurin fluorescence, 24 h, PK04 Diversity Set (AID 1171); settings: higher = more signal, called active from +8 up or from −8 down
# Note: test concentration not given here.
SMILES,z-score [1],z-score [2],z-score [3],z-score [4],z-score [5],z-score [6],z-score [7],z-score [8],z-score [9],z-score [10]
CC(CO)N1C(=O)[C@@H]2[C@H]3C(=O)OCC=C[C@H]3OC23C=CCN(c2ccc(Cl)cc2)C(=O)[C@@H]13 (stereo not given in full),0.0473,0.311,0.336,0.829,-0.485,-0.321,-0.574 (inactive),-0.818,0.0977,0.957 (inactive)
COc1ccc(CCNC(=O)[C@@]2(Cc3ccccc3I)c3ccccc3C(=O)N(Cc3ccccc3Cl)[C@H]2c2ccc(CO)cc2)cc1,-0.613,-0.073,-0.63,-3.36,-1.92,0.962,0.119 (inactive),-0.0808,-0.413,0.109 (inactive)
C=CCC(OC(C)=O)[C@@H]1[C@@H](N(Cc2ccc(-c3cccc(C(F)(F)F)c3)o2)C(=O)c2ccc(C)cc2)c2cc(OCCCO)ccc2N1C(=O)Cc1ccc(OC)cc1 (stereo not given in full),1.22,0.608,2.12,-0.155,0.002,3.98,0.557 (inactive),-0.245,-0.83,1.25 (inactive)
COCCOC(=O)N1C(=O)[C@@]2(c3cc(C#CCNC(N)=O)ccc31)[C@H](c1ccc(OCCO)cc1)N1[C@H](c3ccccc3)[C@H](c3ccccc3)OC(=O)[C@H]1[C@@H]2C(=O)NC[C@H](O)c1ccccc1,-1.31,0.494,-0.542,-0.193,-0.158,-1.49,0.17 (inactive),0.235,-0.391,0.32 (inactive)
C=C(/C(=C/C[C@@H](OC(C)=O)c1ccc(CO)o1)c1cc(C(=O)OC)ccc1OC)C(C)C,1.62,-0.634,0.377,-0.998,0.0028,-0.241,-0.298 (inactive),-0.544,-1.2,-0.0571 (inactive)
CC(C)C(CO)N1C(=O)[C@@H]2[C@H]3C(=O)OCC=C[C@H]3OC23C=CCN(C(C)(C)C)C(=O)[C@@H]13 (stereo not given in full),-0.234,-0.783,-0.543,0.583,-0.251,-1.16,-0.0819 (inactive),0.185,0.264,-0.166 (inactive)
COc1ccc([Si](C)(C)[C@H]2[C@H](CCO)O[C@@]3(C(=O)N(Cc4ccc(N5C(=O)c6ccccc6Oc6ccccc65)cc4)c4ccccc43)[C@@H]2C)cc1,-0.573,0.56,-2.71,-2.79,-4.04,0.0142,0.821 (inactive),-1.01,-2.04,-2.45 (inactive)
C=C(COC)/C(=C/C[C@H](OC(C)=O)c1cccc(OCCO)c1)c1cnc2ccccc2c1,0.858,1.01,0.455,-2.78,-0.114,0.713,-0.437 (inactive),0.23,-0.0946,0.127 (inactive)
CN(C)CCCNC(=O)[C@@H]1c2ccccc2C(=O)N(C2CCCCC2)[C@H]1c1ccc(CO)cc1,0.634,-0.318,0.821,-0.592,-0.514,2.43,0.626 (inactive),0.363,-0.243,0.887 (inactive)
CC(C)C[C@@H]1NC(=O)CNC(=O)[C@@]23C(=O)N[C@@H](Cc4ccccc4)C2[C@H](C)[C@@]2(C)O[C@H]2C3/C=C/C/C=C\CNC1=O (stereo not given in full),-0.692,0.404,-0.262,0.0565,-0.939,-0.513,0.00154 (inactive),-0.385,-0.181,0.547 (inactive)
COc1ccc(NC(=O)O[C@H]2[C@@H]3OC(=O)[C@H](Cc4cccc(Br)c4)C/C=C/C[C@@H](Cc4cccc(Br)c4)C(=O)O[C@H]3[C@@H](OC)O[C@@H]2CO)cc1,-0.102,-0.226,0.323,-1.14,-0.153,1.6,-0.483 (inactive),-0.897,0.329,-0.981 (inactive)
[N-]=[N+]=NCc1ccccc1C[C@@]1(C(=O)N2CCCCC2)N=C(c2ccc(OCCCO)cc2)O[C@@H]1c1ccccc1CN=[N+]=[N-],-0.683,-0.819,0.036,-1.39,-3.57,-0.357,-0.639 (inactive),-1.17,-1.64,0.742 (inactive)
COCCOC(=O)N1C(=O)[C@@]2(c3ccccc31)[C@H](c1ccc(OCCO)cc1)N1[C@H](c3ccccc3)[C@H](c3ccccc3)OC(=O)[C@H]1[C@@H]2C(=O)N1CCCCCCC1,0.246,0.0203,0.0373,-2.74,-0.846,-0.0288,-3.41 (inactive),-0.345,-0.899,0.0556 (inactive)
COc1cc(NN2C(C(O)c3ccc(I)cc3)C=CC3C(=O)N(c4ccccc4)C(=O)C32)cc(OC)c1OC (stereo not given),-0.844,-0.294,-0.683,-0.344,-1.4,-1.14,-1.46 (inactive),-0.786,-1.4,-0.749 (inactive)
CCOC(=O)C1=C[C@@H](C(C)(C)C)N(S(=O)(=O)c2ccc(C)cc2)[C@H]1c1ccc(C)cc1,-0.681,0.226,-1.73,-1.01,-1.1,6.67,-0.251 (inactive),-0.901,0.933,0.51 (inactive)
COCCOC(=O)N1C(=O)[C@@]2(c3cc(C#Cc4ccc(OC)cc4)ccc31)[C@H](c1ccc(OCCO)cc1)N1[C@H](c3ccccc3)[C@H](c3ccccc3)OC(=O)[C@H]1[C@@H]2C(=O)Nc1nc2ccccc2s1,-0.922,0.829,-1.26,-0.569,-1.26,-2.86,3.99 (inactive),-0.735,-1.13,-0.285 (inactive)
CCOC(=O)C1=CCC(c2ccccc2)N(S(=O)(=O)c2ccc([N+](=O)[O-])cc2)C1 (stereo not given),-0.482,-1.19,-1.07,-0.259,0.0811,-1.73,-0.483 (inactive),0.602,-1.37,0.217 (inactive)
O=C1NC(=O)C2C1C=CC(C(O)c1ccccn1)N2Nc1ccc(Cl)cc1Cl (stereo not given),-0.881,-0.253,-0.707,-0.588,-0.54,-1.36,-0.766 (inactive),-0.05,-0.173,-0.572 (inactive)
COc1cc2c(cc1OC)CN(C(=O)[C@@H]1[C@H]3C(=O)O[C@H](c4ccccc4)[C@H](c4ccccc4)N3[C@H](c3ccc(O)cc3)[C@@]13C(=O)Nc1ccc(C#CCCO)cc13)CC2,-0.446,-0.423,-0.314,-0.0118,0.191,-2.29,0.0304 (inactive),-0.294,-0.492,0.156 (inactive)
CCCCC(=O)N(CCN1CCOCC1)[C@@H]1CC(C(=O)NCCO)=C[C@H](Oc2c(I)cc(CO)cc2OC)[C@H]1O,1.5,-1.07,0.569,0.135,-0.157,-0.959,-0.716 (inactive),-0.277,-0.109,-0.0043 (inactive)
CCCC=C(CCC)[C@@H](NS(=O)(=O)c1cccc2cccnc12)c1ccc(-c2ccccc2)cc1,-0.97,-0.411,-0.615,-1.95,-4.54,-3.54,-0.0229 (inactive),-0.361,-0.844,0.864 (inactive)
O=C1OCC=C[C@H]2OC34C=CCN(c5ccc6ccccc6c5)C(=O)[C@H]3N(CCCCCO)C(=O)[C@@H]4[C@@H]12 (stereo not given in full),-0.381,-0.0217,-1.08,0.589,0.0725,-0.913,-0.436 (inactive),-0.0765,0.313,-1.01 (inactive)
COC(=O)C(CC#Cc1ccc2c(c1)[C@]1(C(=O)N2)[C@H](c2ccc(O)cc2)N2[C@H](c3ccccc3)[C@H](c3ccccc3)OC(=O)[C@H]2[C@@H]1C(=O)N1CCCCCCC1)C(=O)OC,1.58,0.581,1.98,0.362,-2.56,0.945,-0.174 (inactive),-0.799,-0.158,-0.636 (inactive)
C=C(CCCC)C(=O)CC[C@H](OC(=O)c1ccccc1-c1ccccc1C(=O)O)c1ccccc1OCCO,0.305,1.1,-0.669,-3.38,-3.85,-0.309,0.954 (inactive),-0.873,0.311,-0.22 (inactive)
COC(=O)[C@@]1(Cc2ccccc2CN=[N+]=[N-])N=C(c2ccc(OCCCO)cc2)O[C@H]1c1ccccc1CN=[N+]=[N-],-3.82,0.522,-5.01,-3.56,-3.89,-0.86,-1.38 (inactive),-1.07,-2.09,-2.82 (inactive)
CN1C(=O)C2C=CC(C(O)c3cc(C(F)(F)F)cc(C(F)(F)F)c3)N(NC(=O)OC(C)(C)C)C2C1=O (stereo not given),-1.29,-0.122,-0.938,0.319,-1.06,-1.28,1.03 (inactive),0.191,0.546,1.14 (inactive)
O=C(CS)NCCCCCCNC(=O)[C@@H]1C[C@@H]2C(=O)NCC(=O)N2[C@@H]1c1ccc(O)cc1,0.622,0.182,0.435,0.21,1.06,0.677,0.138 (inactive),0.391,-0.386,-0.746 (inactive)
CC(C)c1ccc(NN2C(C(O)Cc3ccccc3)C=CC3C(=O)N(c4ccccc4)C(=O)C32)cc1 (stereo not given),-0.989,-0.482,0.526,-1.06,-0.434,-2,-0.864 (inactive),0.411,1.51,-0.63 (inactive)
